According to PubChem BioAssay (EPA / NIEHS):
Where “and” joins values, the source holds several entries; their conditions need not be identical. Equal entries are not always repeated. Some compounds were tested as several samples or in several runs, with calls that do not always agree. Calls of active or inactive are those of the source. The calls were made as follows: active = hit-call score of the fitted dose curve at least 0.9, where 1 is the maximum; inactive = score below 0.9.

Legend:
[1] = ATG_PBREM_CIS: Attagene CIS-FACTORIAL HepG2 Assay for human Phenobarbital-responsive Enhancer Module (PBREM) (AID 2282955); details: HepG2 PBREM cis-reporter, Attagene multiplexed transcription; actives raise or lower the signal
Method in brief: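 Multiplexed cis-reporter readout in human hepatoma HepG2 cells; PBREM-regulated transcript quantified after 24 h exposure by fluorescent RT-PCR fragment analysis. Signal changes up or down fitted relative to DMSO.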

[2] = biological target: Paired box protein Pax-6 (Homo sapiens) (UniProt P26367); assay: ATG_Pax6_CIS: Attagene CIS-FACTORIAL HepG2 Assay for human Paired Box 6 (PAX6) (AID 2282956); details: HepG2 CIS-FACTORIAL PAX6 reporter transcription, RNA readout; actives raise or lower the signal
Sequence of Paired box protein Pax-6 (Homo sapiens) (P26367 whole entry, looked up): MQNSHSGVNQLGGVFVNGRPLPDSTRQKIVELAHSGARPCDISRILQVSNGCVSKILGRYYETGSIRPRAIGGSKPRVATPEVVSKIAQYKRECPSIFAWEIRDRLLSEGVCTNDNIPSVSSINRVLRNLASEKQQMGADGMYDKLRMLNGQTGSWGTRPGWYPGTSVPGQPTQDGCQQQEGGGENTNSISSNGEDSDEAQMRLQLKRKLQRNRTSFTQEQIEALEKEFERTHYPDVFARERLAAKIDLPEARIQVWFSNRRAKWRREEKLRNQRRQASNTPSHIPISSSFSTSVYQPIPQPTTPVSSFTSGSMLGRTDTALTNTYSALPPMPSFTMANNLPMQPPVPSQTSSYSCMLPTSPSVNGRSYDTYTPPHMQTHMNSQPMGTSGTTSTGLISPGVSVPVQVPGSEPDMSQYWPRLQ
Method in brief: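 HepG2 cells transiently transfected with cis-promoter-driven multiplexed reporter units sensing endogenous transcription factor activity; 24 h chemical exposure. Reporter mRNA quantified by RT-PCR, 6-FAM labelling, HpaI digestion and capillary electrophoresis; bidirectional fit versus DMSO baseline.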

[3] = ATG_PXRE_CIS: Attagene CIS-FACTORIAL HepG2 Assay for human Pregnane X Receptor Element (PXRE) (AID 2282957); details: HepG2 Attagene CIS-FACTORIAL PXRE reporter, mRNA; actives raise or lower the signal
Method in brief: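 HepG2 cells transiently transfected with cis-regulated multiple reporter transcription units; endogenous factor activity measured as reporter mRNA 24 h after dosing. RT-PCR, fluorescent primer extension, HpaI digestion, capillary electrophoresis; bidirectional fit versus DMSO baseline.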

[4] = ATG_PPRE_CIS: Attagene CIS-FACTORIAL HepG2 Assay for human Peroxisome Proliferator-activated Response Element (PPRE) (AID 2282958); details: HepG2 PPRE cis-element reporter, Attagene transcription factor profiling; actives raise or lower the signal
Method in brief: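 DMSO served as negative control and baseline for bidirectional curve fitting. Signal came from PPRE-regulated reporter mRNA in HepG2 cells, measured 24 h post-dosing by RT-PCR, 6-FAM primer extension and capillary electrophoresis.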

[5] = ATG_RORE_CIS: Attagene CIS-FACTORIAL HepG2 Assay for human RAR-related Orphan Receptor Element (RORE) (AID 2282959); details: HepG2 Attagene cis-factorial RORE reporter, mRNA; actives raise or lower the signal
Method in brief: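 Transfect HepG2 with MRTUs; treat 24 h; extract RNA; RT with oligo(dT); PCR with reporter-specific primers; 6-FAM primer extension; HpaI digest 2 h at 37 C; capillary electrophoresis. Fit vs DMSO, bidirectional.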

[6] = ATG_Sox_CIS: Attagene CIS-FACTORIAL HepG2 Assay for human SRY-box transcription factor (SOX) (AID 2282960); details: HepG2 Attagene cis-factorial SOX reporter, mRNA; actives raise or lower the signal
Method in brief: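 Fluorescence-labelled cDNA fragments from reporter transcripts, sized by CE, give the signal. Cells: HepG2, transiently transfected with cis-regulated reporter units. Exposure 24 h; DMSO negative control; bidirectional curve fitting.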

[7] = biological target: Transcription factor Sp1 (Homo sapiens) (UniProt P08047); assay: ATG_Sp1_CIS: Attagene CIS-FACTORIAL HepG2 Assay for human Specificity Protein 1 (Sp1) (AID 2282961); details: HepG2 Sp1 cis-reporter transcription, actives raise or lower the signal
Sequence of Transcription factor Sp1 (Homo sapiens) (P08047 whole entry, looked up): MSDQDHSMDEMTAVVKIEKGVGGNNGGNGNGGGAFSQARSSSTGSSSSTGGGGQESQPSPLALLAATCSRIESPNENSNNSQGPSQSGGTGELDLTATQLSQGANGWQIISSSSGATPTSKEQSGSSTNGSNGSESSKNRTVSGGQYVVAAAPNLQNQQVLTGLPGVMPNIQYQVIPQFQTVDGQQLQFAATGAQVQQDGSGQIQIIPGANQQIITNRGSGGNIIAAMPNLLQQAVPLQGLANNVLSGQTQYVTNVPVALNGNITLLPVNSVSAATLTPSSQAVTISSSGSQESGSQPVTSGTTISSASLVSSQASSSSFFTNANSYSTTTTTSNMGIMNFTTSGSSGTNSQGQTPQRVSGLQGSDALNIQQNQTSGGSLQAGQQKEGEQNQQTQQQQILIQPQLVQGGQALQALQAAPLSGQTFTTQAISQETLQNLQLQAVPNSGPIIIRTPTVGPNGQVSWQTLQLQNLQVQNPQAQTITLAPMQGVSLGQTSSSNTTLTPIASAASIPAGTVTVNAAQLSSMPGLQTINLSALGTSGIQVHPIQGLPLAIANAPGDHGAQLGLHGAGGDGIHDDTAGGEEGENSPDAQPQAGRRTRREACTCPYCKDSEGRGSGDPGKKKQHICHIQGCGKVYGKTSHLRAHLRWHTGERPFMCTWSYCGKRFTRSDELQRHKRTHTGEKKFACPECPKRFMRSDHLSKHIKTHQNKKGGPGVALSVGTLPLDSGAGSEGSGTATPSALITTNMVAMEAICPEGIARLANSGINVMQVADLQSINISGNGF
Method in brief: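 Chemicals are dosed onto HepG2 cells transfected with multiple cis-promoter reporter constructs, and after 24 h reporter RNA is reverse-transcribed, PCR-amplified and resolved by capillary electrophoresis for fluorescence quantitation; activity is scored up or down against DMSO.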

[8] = ATG_SREBP_CIS: Attagene CIS-FACTORIAL HepG2 Assay for human Sterol Regulatory Element Binding (SREBP) (AID 2282962); details: HepG2 Attagene cis-factorial SREBP reporter, mRNA; actives raise or lower the signal
Method in brief: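 HepG2 cells transiently transfected with multiplexed cis-promoter reporter units sensing endogenous transcription factors; reporter mRNA measured 24 h after dosing by RT-PCR, 6-FAM labeling, HpaI digestion and capillary electrophoresis. Bidirectional fit versus DMSO.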

[9] = biological target: Signal transducer and activator of transcription 3 (Homo sapiens) (UniProt P40763); assay: ATG_STAT3_CIS: Attagene CIS-FACTORIAL HepG2 Assay for human Signal Transducer and Activator of Transcription 3 (STAT3) (AID 2282963); details: HepG2, Attagene cis-factorial STAT3 reporter transcription; actives raise or lower the signal
Sequence of Signal transducer and activator of transcription 3 (Homo sapiens) (P40763 whole entry, looked up): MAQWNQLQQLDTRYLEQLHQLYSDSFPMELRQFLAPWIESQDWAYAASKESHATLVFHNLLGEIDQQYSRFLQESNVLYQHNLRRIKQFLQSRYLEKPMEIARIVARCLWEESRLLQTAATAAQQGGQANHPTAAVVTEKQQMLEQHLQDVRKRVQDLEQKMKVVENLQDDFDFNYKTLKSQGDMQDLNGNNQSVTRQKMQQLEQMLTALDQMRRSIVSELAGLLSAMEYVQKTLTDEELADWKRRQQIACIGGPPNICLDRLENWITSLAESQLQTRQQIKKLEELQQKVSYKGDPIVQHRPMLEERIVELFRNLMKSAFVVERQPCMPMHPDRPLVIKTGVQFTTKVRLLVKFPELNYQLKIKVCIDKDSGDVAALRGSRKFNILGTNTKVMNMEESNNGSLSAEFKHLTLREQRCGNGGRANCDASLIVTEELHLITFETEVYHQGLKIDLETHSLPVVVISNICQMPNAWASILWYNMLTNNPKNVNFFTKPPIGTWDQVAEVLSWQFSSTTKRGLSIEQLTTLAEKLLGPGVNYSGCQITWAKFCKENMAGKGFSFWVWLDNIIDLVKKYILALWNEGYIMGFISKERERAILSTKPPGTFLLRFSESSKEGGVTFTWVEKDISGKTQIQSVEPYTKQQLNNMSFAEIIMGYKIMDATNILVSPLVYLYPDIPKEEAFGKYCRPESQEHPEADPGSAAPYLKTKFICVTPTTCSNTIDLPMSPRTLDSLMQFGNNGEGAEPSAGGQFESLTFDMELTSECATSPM
Method in brief: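 HepG2 cells transiently transfected with cis-element-driven multiple reporter transcription units; after 24 h chemical exposure, reporter mRNA measured by RT-PCR, 6-FAM primer-extension labelling, HpaI digestion and capillary electrophoresis. Bidirectional fitting versus DMSO baseline.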

[10] = ATG_TA_CIS: Attagene CIS-FACTORIAL HepG2 Assay for human TA Basal Promoter (AID 2282964); details: HepG2 Attagene CIS-factorial TA basal promoter reporter; actives raise or lower the signal
Method in brief: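 Multiplexed mRNA reporter assay, HepG2, 24 h. Reporter cDNA amplified, 6-FAM primer-extended, HpaI-cut, CE-sized; DMSO = negative control and baseline.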

| SMILES | outcome [1] | outcome [2] | outcome [3] | outcome [4] | outcome [5] | outcome [6] | outcome [7] | outcome [8] | outcome [9] | outcome [10] | AC50 [3] | AC50 [1] | AC50 [5] | AC50 [8] |
| --- | --- | --- | --- | --- | --- | --- | --- | --- | --- | --- | --- | --- | --- | --- |
| CC(Cl)CN(C)C (stereo not given) | inactive | inactive | inactive | inactive | inactive | inactive | inactive | inactive | inactive | inactive |  |  |  |  |
| CCOc1ccc(C(C)(C)COCc2cccc(Oc3ccccc3)c2)cc1 | inactive | inactive |  | inactive | inactive | inactive |  |  | inactive | inactive | 1.93 µM (active) |  |  |  |
| c1cc2c3c(cccc3c1)CC2 | inactive | inactive | inactive | inactive | inactive | inactive |  | inactive | inactive | inactive |  |  |  |  |
| C=CC(=O)OCC(F)(F)C(F)F | inactive | inactive | inactive | inactive | inactive | inactive | inactive | inactive | inactive | inactive |  |  |  |  |
| OCC(F)(F)OC(F)(F)C(F)(F)OC(F)(F)C(F)(F)OC(F)(F)F | inactive | inactive | inactive | inactive | inactive | inactive | inactive |  | inactive | inactive |  |  |  |  |
| Nc1ccc(Cl)cc1 | inactive | inactive | inactive | inactive | inactive | inactive | inactive |  | inactive | inactive |  |  |  |  |
| Oc1ccc(I)cc1 | inactive | inactive | inactive | inactive | inactive | inactive |  | inactive | inactive | inactive |  |  |  |  |
| Nc1ccc([N+](=O)[O-])cc1Cl | inactive | inactive |  | inactive | inactive | inactive | inactive | inactive | inactive | inactive | 67.3 µM (active) |  |  |  |
| CCCCN(CC)C(=O)SCCC | inactive | inactive |  | inactive | inactive | inactive | inactive |  | inactive | inactive | 25.9 µM (active) |  |  |  |
| Cn1[nH]nnc1=S | inactive | inactive | inactive | inactive | inactive | inactive |  | inactive | inactive | inactive |  |  |  |  |
| C/C(=N\NC(=O)Nc1cc(F)cc(F)c1)c1ncccc1C(=O)O | inactive | inactive | inactive |  | inactive | inactive |  | inactive | inactive | inactive | 172 µM (active) |  |  |  |
| CSC(C)(C)C=NO | inactive | inactive | inactive | inactive | inactive | inactive | inactive | inactive | inactive | inactive |  |  |  |  |
| CCN(CC)C1CCCCC1 | inactive | inactive | inactive | inactive | inactive | inactive | inactive | inactive | inactive | inactive |  |  |  |  |
| CCCCCCCc1ccc(O)cc1 | inactive | inactive | inactive |  | inactive | inactive |  |  | inactive | inactive | 8.05 µM (active) and 14.2 µM (active) and 16.6 µM (active) |  |  |  |
| N#Cc1c(-c2ccc(Cl)cc2)[nH]c(C(F)(F)F)c1Br |  | inactive |  | inactive |  | inactive | inactive |  | inactive | inactive | 2.6 µM (active) | 0.122 µM (active) | 1 µM (active) | 0.274 µM (active) |
| CC(C)(C)c1ccccc1OP(=O)(Oc1ccccc1)Oc1ccccc1 | inactive | inactive |  | inactive | inactive | inactive | inactive |  | inactive | inactive | 0.576 µM (active) |  |  | 11.8 µM (active) |
| Cc1c([N+](=O)[O-])cc2c(c1[N+](=O)[O-])C(C)(C)CC2(C)C | inactive | inactive |  | inactive | inactive | inactive | inactive |  | inactive | inactive | 0.964 µM (active) |  |  | 7.71 µM (active) |
| Nc1cc2c3c(c1)C(c1ccccc1)=N[C@@H](NC(=O)c1cccnc1)C(=O)N3CC2 |  | inactive |  | inactive |  | inactive | inactive |  | inactive | inactive | 26.5 µM (active) | 41.9 µM (active) | 17.5 µM (active) | 66.8 µM (active) |
| CCCN(CCC)c1c([N+](=O)[O-])cc(C(C)C)cc1[N+](=O)[O-] | inactive | inactive |  | inactive | inactive | inactive |  |  | inactive | inactive | 1.08 µM (active) |  |  |  |
| N#C/C=C/c1ccccc1 | inactive | inactive | inactive | inactive | inactive | inactive | inactive | inactive | inactive | inactive |  |  |  |  |
| COP(N)(=S)OC | inactive | inactive |  | inactive | inactive | inactive |  |  | inactive | inactive | 47 µM (active) |  |  |  |
| CNC(=O)Oc1ccc(N(C)C)c(C)c1 | inactive | inactive |  | inactive | inactive | inactive | inactive | inactive | inactive | inactive | 38.3 µM (active) |  |  |  |
